Reference: PubChem BioAssay AID2401 (Southern Research Specialized Biocontainment Screening …, 2010)
Among all 2,200 compounds or so, about 530 (24%) were called active. A selection follows. Entries with a potency or affinity are not part of this list. A number with no mark means an inactive call.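 Rule for the calls: active = inhibition above a set limit at one or more concentrations of the dose series; inactive = inhibition under that limit at every dose.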

Experiment: S. Typhimurium nonspecific reporter signal inhibition – Salmonella Typhimurium, GFP fluorescence, counter-screen for PhoP regulon inhibitor project, dose response (AID 2401);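 note: S. typhimurium with Mg-insensitive nmpC-GFP reporter grown at 10 µM Mg2+; drop in reporter fluorescence reflects general culture growth inhibition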
Details: 4 h; series mostly up to 150 µM; inhibition: at the top concentration

SMILES | inhibition [%]
Nc1ccccc1NC1=CC(=O)CC(c2ccco2)C1 (configuration not stated) | 9.99
CCOC(=O)C1=NNC2(c3ccc(Cl)cc3)C(=O)N(c3cc(C)cc(C)c3)C(=O)C12 (configuration not stated) | -3.41
NC1=NC(=Nc2ccc(Cl)cc2)c2ccccc21 | -24.5
C=CCNCC#CCOc1ccc(OC)cc1 | -14.8
O=C1NC2=C(CCc3ccccc32)C(c2ccc(Br)cc2)N1 (configuration not stated) | 6.23
Cc1nc(C(=O)Nc2ccc(Cl)cc2)nn1-c1ccc([N+](=O)[O-])cc1 | -32.7
O=c1[nH]c2cc3c(cc2cc1CN(CCc1ccccc1)Cc1nnnn1CC1CCCO1)OCO3 (configuration not stated) | 18.2
Cc1cc(-c2csc(NC(=O)c3ccc(S(=O)(=O)N(C)C)cc3)n2)c(C)n1-c1ccccc1 | 12.5
Cc1cc(C(=O)NCc2ccco2)no1 | -21.8
COc1ccc(-c2cc(-c3ccc(OC)c(OC)c3)n[nH]2)c(O)c1 | 14.4
COCCNC(=O)c1ccccc1NS(=O)(=O)c1ccc(Br)s1 | -25.5
Cc1cccn2cc(CSc3nnc(Nc4ccc(C(C)C)cc4)s3)nc12 | 8.71
CCC(CC)C(=O)N1c2ccc(F)cc2CCC1C (configuration not stated) | 4.44
CC1(C)CC(=O)C2=C(C1)N(Cc1ccccc1)C(=O)C2(O)C(F)(F)F (configuration not stated) | -24.5
COc1ccc(CNc2nc3c(c(=O)[nH]c(=O)n3C)n2CCCc2ccccc2)cc1 | -4.23
COC(=O)c1cc(C#N)c(Oc2cccc(C)c2C)nc1C | -23.6
COC(=O)CN1C(c2ccc(OC)cc2)=Nc2ccc(Cl)cc2C1c1ccccc1 (configuration not stated) | -26.8
CCCCn1c(O)c(C(CC)=Nc2ccc3c(c2)CCC3)c(=O)[nH]c1=O | -7.34
Cc1ccc(C(=O)N2CC3(C(C)C)CN(C(=O)c4ccc(C)cc4)CC(C(C)C)(C2)C3=O)cc1 | -24.9
Cc1ccc(C(=O)C(OC(=O)COc2ccccc2C)c2ccccc2)cc1 (configuration not stated) | 0.19
Cc1cc(C)c(NC(=O)COc2ccccc2C(=O)Nc2ccc3c(c2)oc2ccccc23)c(C)c1 | -12.5
CC1(C)CC(=O)C=C(Nc2ccccc2NC(=O)c2cnccn2)C1 | -11.4
COc1cc(C2NC(=O)NC(c3ccccc3)=C2C(C)=O)ccc1OCC(=O)O (configuration not stated) | -5.18

SMILES | inhibition [%]
Cc1ccc(C(=O)c2ccccc2C(=O)O)c(O)c1 | 5.97
Cc1c(/C=C/C(=O)c2ccccc2)cnn1C | -35.3
COc1cccc(OC)c1C(=O)NC(=S)Nc1cc(-c2nc3ccccc3[nH]2)ccc1Cl | 15.3
Cc1cc(C=O)c(C)n1-c1ccc(Oc2ccc([N+](=O)[O-])cn2)cc1 | 0.24
CCCn1c(SCC(=O)NCCc2ccccc2)nnc1-c1cccnc1 | -16.1
O=[N+]([O-])c1ccc(N2CCN(CCOc3nonc3-c3ccccc3)CC2)c(Cl)c1 | -27.8
Cc1ccc(S(=O)(=O)c2c(N)n(NC(=O)c3ccco3)c3nc4ccccc4nc23)cc1 | -18.7
Cc1c(Cl)cccc1NC(=O)CSc1ncnc2c1cnn2CCc1ccccc1 | -13.4
Cc1cccc(NC(=S)NC(NC(=O)c2ccco2)C(Cl)(Cl)Cl)c1 (configuration not stated) | -26.1
CN(C)CCOC(=O)Cc1ccc(Cl)cc1 | -18.6
O=C(CN1C(=O)c2ccccc2C1=O)N1CCN(c2ccccn2)CC1 | -25.8
COC(=O)c1ccccc1Oc1cnc2ccccc2n1 | -28.7
Brc1ccc(NC2=Nc3ccccc3CC2)cc1 | -11.1
COc1ccc(N(CC(=O)Nc2ccccc2SC)S(C)(=O)=O)cc1OC | -12.1
Cc1ccccc1CS(=O)(=O)c1snnc1C | -13.8
CC(=O)Nc1ccc(NS(=O)(=O)c2ccc3c(c2)n(C)c(=O)n3C)cc1 | -23.9
CCOc1ccc(-c2nnc(SCc3nnc(-c4ccccc4)o3)n2-c2ccccc2F)cc1 | -8.6
COc1ccc(/C=C/C(=O)NCCc2nc3ccccc3[nH]2)cc1 | 26.3
CCOc1cc(/C=C2/NC(=O)N(CC(=O)Nc3cccc(C)c3)C2=O)ccc1OC | -25.9
O=C(c1cccnc1Nc1ccc2c(c1)CCC2)N1CCOCC1 | -20.1
Cc1cc(C)cc(NC(=O)CSc2nc3c(c(=O)[nH]2)CN(Cc2ccc(F)cc2)CC3)c1 | -6.71
O=C(c1cc2ncc(Br)cn2n1)N1CCOCC1 | -18.7
O=[N+]([O-])c1ccccc1CNc1ccc(F)c(Cl)c1 | -24

SMILES | inhibition [%]
Nc1nnc(SCCOc2ccc(Br)cc2)s1 | -20
O=S(=O)(NCc1ccccc1)c1cccc(S(=O)(=O)N2CCOCC2)c1 | 11
COc1ccc(Cl)cc1Nc1nc(-c2sc(NC(=O)c3ccco3)nc2C)cs1 | 20.6
O=C(/C=C/c1ccccc1)N1CCN(c2c(Cl)cccc2[N+](=O)[O-])CC1 | -29.2
CCCCOC(=O)CCNc1n[nH]c(=O)[nH]c1=O | 3.71
CN1CCN(S(=O)(=O)c2ccc(N)cc2)CC1 | -16.2
O=C(NCc1ccccn1)Nc1cccc(Cl)c1 | -24.5
Cn1c(N)c(C(=O)COC(=O)C2CCCCC2)c(=O)n(C)c1=O | -15.7
CC(C)CNC(=O)c1ccc(COc2ccc(Cl)cc2Cl)o1 | -4.89
C#CCOc1ccc(Cl)cc1/C=N/O | 13.5
CCCCN(C(=O)NC(=O)Nc1nc2ccc(OC)cc2s1)S(C)(=O)=O | 14.3
Cc1ccc2nc(SCC(=O)c3c(C)[nH]c4ccccc34)[nH]c2c1 | 30.9
CN(CCO)Cc1csc2ccc(Br)cc12 | -7.08
CCNC(=O)NC1(C(=O)Nc2ccc3c(c2)OCCO3)CCCCC1 | -29.3
CC1=CC(C)(C)n2c(O)c(C3=NC(=S)NC3=O)c3cc(OC(=O)c4cccc5ccccc45)cc1c32 | -11.6
CCOC(=O)C1CCCN(S(=O)(=O)c2ccc(Br)c(OC)c2)C1 (configuration not stated) | 0.83
O=C(CCc1ccccc1)Nc1nc2ccc(S(=O)(=O)N3CCOCC3)cc2s1 | 25.6
O=C(c1ccc2nc(N3CCOCC3)sc2c1)N1CCC(Cc2ccccc2)CC1 | -16.1
CN1CCN(S(=O)(=O)c2ccc(-c3ccccc3)cc2)CC1 | -28.3
CCC1C2CN(C(C)=O)CC=C2C(C#N)=C(N)C1(C#N)C#N (configuration not stated) | 3.63
CN(C)CCNc1nc(-c2ccccc2)nnc1C(F)(F)F | -3.73
Cc1cc(NCCN2CCOCC2)n2ncc(-c3ccccc3)c2n1 | -15.6
Nc1c(-c2ccccc2Cl)cnn1-c1cccc([N+](=O)[O-])c1 | -8.16

SMILES | inhibition [%]
N#Cc1ccc(C(c2nnnn2CCc2ccccc2)N2CCCCCC2)cc1 (configuration not stated) | -1.07
NC(=O)c1ccccc1NC(=O)/C=C/C(=O)O | -8.68
O=C(Cc1cccs1)Nc1nc2c(s1)CCCC2 | -24.8
COc1ccc([N+](=O)[O-])cc1N(CC(O)Cn1nnc2ccccc21)S(=O)(=O)c1ccc(C)cc1 (configuration not stated) | -42.2
Cc1cccc(NC(=O)c2ccc(Cn3cc(C(F)(F)F)ccc3=O)cc2)c1 | 7.69
O=C(O)/C=C/C(=O)Nc1cccc(C(F)(F)F)c1 | -19.4
NS(=O)(=O)c1ccc(Nc2nc(-c3ccc(O)cc3)cs2)cc1 | -18.4
COCc1cc(C)nc(N2CCc3ccccc32)c1C#N | -22.8
O=C(CSc1nnc(Cc2ccccc2)o1)NCCc1ccccc1 | -24.4
CCn1c(=N)n(CC(O)c2ccccc2)c2ccccc21 (configuration not stated) | -16
Cc1ccccc1OCCCCCn1ccnc1 | -17
COc1ccc(C(=O)NCCC2=CCCCC2)cc1OC | 5.91
C1=C(CCNc2ncnc3c2[nH]c2ccccc23)CCCC1 | 26.4
Cc1nc2ccccc2c(=O)n1/N=C/c1ccc(N(C)C)cc1 | -15.2
COc1cccc(Nc2nc(-c3sc(NC(=O)c4ccco4)nc3C)cs2)c1 | 25.7
O=C(NCCNS(=O)(=O)c1cccc(C(F)(F)F)c1)c1cc(OCC(F)(F)F)ccc1OCC(F)(F)F | -2.55
CCOC(=O)C1CCCN(C(=O)Cc2ccc(Cl)cc2)C1 (configuration not stated) | -20.2
NC(=NCc1ccc2c(c1)OCO2)NC(=O)c1ccccc1 | 36.3
COc1ccc(-c2nc3ncccc3n2O)cc1 | -18.4
O=C(CSc1nccc(=O)[nH]1)N1c2ccccc2CCc2ccccc21 | 1.74
O=C(CSC1CC(=O)N(CCc2ccccc2)C1=O)Nc1cccc(Cl)c1 (configuration not stated) | 9.92
COc1ccc(NC2=NC3(CCCCC3)N=C(N)N2)cc1 | -8.53
CC(C)c1ccc(NC(=O)Nc2cc3sccc3n2C)cc1 | 22.1

SMILES | inhibition [%]
CCOC(=O)C1CCCN(C(=O)c2sc3nc(C)nc(N4CCOCC4)c3c2C)C1 (configuration not stated) | -24.6
CCn1c(Cc2ccccc2)nnc1SCC(=O)Nc1nc(C)c(C)s1 | -12.1
OC1(c2cccc(C(F)(F)F)c2)CCN(c2ncnc3c2[nH]c2ccccc23)CC1 | 15.2
Cc1ccc(Oc2nnc(-c3ccccc3)c3ccccc23)cc1 | 3.31
NC(=O)c1oc2ccccc2c1NC(=O)CN1CCCCC1 | -2.53
O=C(CN1CCCc2ccccc21)N/N=C/c1c(O)ccc2ccccc12 | 38.1
Nc1ccc(S(=O)(=O)Nc2ccc(Cl)nn2)cc1 | 15.9
O=C(Nc1cccc(-c2cn3cccnc3n2)c1)c1ccco1 | -21.2
CCOCCCNC(=S)Nc1cc(C)cc(C)c1 | -3.38
O=C(CCNS(=O)(=O)c1cccc2nsnc12)Nc1ccc2c(c1)OCCO2 | -13.2
c1cncc(-c2nc(N3CCOCC3)c3ccccc3n2)c1 | -13.2
O=c1[nH]c(CN2CCCCC2)nc2ccccc12 | -18.8
c1ccc(COc2cccc(CN3CCN(c4ccccn4)CC3)c2)cc1 | -21.9
Cc1cc(C(C)c2ccccc2)c(O)c(CN2CCOCC2)c1C (configuration not stated) | 16.5
CC1(C)CC(=O)C(/C=N/c2ncccc2C(=O)O)=C(O)C1 | -7.77
CCOC(=O)c1ccc(NC(=O)Nc2cc(C)on2)cc1 | -22.6
COc1ccc(NC2=NC(=S)N(c3cccc(C)c3)C23CCCCC3)cc1 | -30.8
CN(C)c1ccc(Nc2nc(-c3cccnc3)cs2)cc1 | 31
CCC(CC)NC(=O)COC(=O)c1ccc(OCC(=O)Nc2ccccc2OC)c(OC)c1 | -12.6
O=C(O)C1CCCN1S(=O)(=O)c1ccc2[nH]c(=O)c(=O)[nH]c2c1 (configuration not stated) | -21.6
